# PHOSPHO1 block – blocks human PHOSPHO1 phosphatase activity. actives 1.1% (n = 290,000). inhibition, % at 13.3 µM. AID 1565. recombinant PHOSPHO1, absorbance phosphatase assay; in the data active means inhibition above about 60%
# Target sequence (Q8TCT1 whole entry, looked up): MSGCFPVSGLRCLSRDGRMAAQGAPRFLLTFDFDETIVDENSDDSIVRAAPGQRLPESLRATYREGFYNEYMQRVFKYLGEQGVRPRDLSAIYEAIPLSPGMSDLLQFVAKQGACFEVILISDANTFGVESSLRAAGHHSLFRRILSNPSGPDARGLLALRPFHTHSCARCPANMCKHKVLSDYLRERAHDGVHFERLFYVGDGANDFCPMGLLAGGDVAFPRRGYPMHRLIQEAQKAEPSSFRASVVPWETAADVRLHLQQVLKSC
# Platelet DG rel – modulates dense granule release in human platelets | actives 0.22% (n = 300,000) | inhibition, %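 (compounds screened at 7.5 µM in platelet-rich plasma)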 | human platelet-rich plasma, SFLLRN dense granule ATP release, luminescence | AID 1663;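 active means mean replicate score, as percent of positive control, at or above 50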
# SKKanGAS inh – blocks kanamycin growth of S. pyogenes SKKanGAS strain; BacTiter-Glo, 6 h; inhibition, % at 7.5 µM; actives 1.3% (n = 300,000);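 active means mean replicate score, as percent of positive control median, at least 50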;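 further: strain carries kanamycin resistance gene driven by streptokinase promoter and grows in 40 µg/ml kanamycin; loss of luminescence reflects streptokinase promoter inhibition or plain growth inhibition; 0% = median of DMSO wells and 100% = positive control at its reference dose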
# WT yeast gro inh – growth inhibition of WT yeast, mitochondrial fusion screen | mitochondrial fusion phenotypic screen, WT strain | inhibition, % at 10 µM | actives 2.1% (n = 190,000) | AID 1362; in the data active means inhibition above about 58%; tested in S. cerevisiae
# Rtt109 HAT inh – C. albicans Rtt109 histone acetyltransferase inhibition; Q5AAJ8; purified Rtt109/Vps75, ThioGlo CoA-SH fluorescence, 4 h; inhibition, % at 34.9 µM; actives 0.16% (n = 330,000);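 active means inhibition of at least 50% in every replicate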
# TPT1 inhibitor – inhibitors of Candida albicans tRNA 2'-phosphotransferase TPT1 | recombinant caTPT1, FP RNA substrate dephosphorylation | inhibition, % at 5 µM | actives 0.81% (n = 300,000);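 active means inhibition above the mean of all tested compounds plus 3 SD, set per screening campaign, cut at about 24% in these data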;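 further: plate controls were DMSO alone for no effect and ferristatin control at 100 nM for full effect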
# caTPT1 confirm – confirmation of Candida albicans TPT1 inhibitors. shares compounds with TPT1 inhibitor. recombinant caTPT1, fluorescence polarization, RNase T1 coupled. inhibition, % at 5 µM. actives 74% (n = 2,400). AID 2149;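 active means inhibition above the primary screen limit, the mean inhibition of all tested compounds plus 3 SD, cut at about 25% in these data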
# RNase T1 counter – counter-screen for TPT1 inhibitors: inhibitors of Aspergillus oryzae RNase T1; shares compounds with TPT1 inhibitor; RNase T1 cleavage, fluorescence polarization, 1536-well; inhibition, % at 5 µM; actives 83% (n = 2,400);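 active means inhibition above the solvent-only control well mean plus 3 SD, limit set per screening run, cut at about 23% in these data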;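 further: plate controls were DMSO wells with enzyme for no effect and wells without RNase T1 for full effect; inhibitors block cleavage so intact labeled substrate keeps polarization high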
# Target sequence (P00651 whole entry, looked up): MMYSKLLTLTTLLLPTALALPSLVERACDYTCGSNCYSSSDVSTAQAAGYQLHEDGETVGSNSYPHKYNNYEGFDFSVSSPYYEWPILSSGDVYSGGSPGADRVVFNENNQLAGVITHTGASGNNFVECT
# Numbers without * were called inactive; ? = inconclusive; nt = no result shown; + = active, no number. Shown are actives, neighbours in structure and some others; about 3.9% of the full set was active somewhere.
SMILES,PHOSPHO1 block,Platelet DG rel,SKKanGAS inh,WT yeast gro inh,Rtt109 HAT inh,TPT1 inhibitor,caTPT1 confirm,RNase T1 counter
CCn1ncc(Br)c1C(=O)Nc1cc(C)cc(C)c1,-0.3,-1.9,-1.3,-20.7,-17.5,34.2*,6.8,13.0
Cc1nnc(-c2ccccc2)c(=O)n1/N=C/c1c(O)ccc2ccccc12,-30.6,-26.2,69.7*,19.6,21.8,158.8*,78.9*,84.4*
CC1CC/C(=C\c2ccc3c(c2)OCO3)C(=O)/C1=C/c1ccc2c(c1)OCO2 (centres undefined),24.4,-1.1,-0.4,27.1,-6.7,30.8*,15.2,21.1
O=C(NC1CC1)C1CC(=O)N(c2cccc(Cl)c2)C1 (centres undefined),14.7,-3.3,-10.8,nt,-3.5,-2.8,nt,nt
Cc1ccc(S(=O)(=O)NNc2nnc(C)c(=O)[nH]2)cc1,-98.9,-3.9,-8.2,-10.9,4.6,51.2*,3.5,6.0
CC1Cc2ccccc2N1C(=O)c1ccc2nccnc2c1 (centres undefined),56.2,-1.8,1.5,nt,8.9,nt,nt,nt
COc1ccc(F)cc1S(=O)(=O)N1CCN(Cc2ccc3c(c2)OCO3)CC1,-8.3,9.4,-2.5,4.7,2.1,-4.0,nt,nt
Cc1cc(NC(=O)CN2CCC(n3nnc4cc(C(F)(F)F)ccc43)CC2)no1,-8.1,15.9,-7.6,-4.7,1.1,0.6,nt,nt
COc1ccc(NC(=O)CN(C)C(=O)CCCN2C(=O)c3cccc4cccc(c34)C2=O)cc1,nt,-3.9,-3.8,nt,12.4,0.3,nt,nt
O=C(O)CCCCCCCCCCCNC(=O)NC12CC3CC(CC(C3)C1)C2,nt,nt,nt,nt,0.4,nt,nt,nt
N#CCc1nc(C(c2ccccc2)c2ccccc2)no1,13.0,3.8,7.7,nt,-5.7,25.4*,19.3,27.8*
CCCCN(C)CC(O)Cn1cc(/C=C/C(=O)c2cccs2)c2ccccc21 (centres undefined),-17.6,-3.6,-2.4,12.0,14.9,59.2*,60.8*,68.3*
O=C(CN1C(=O)NC2(CCc3ccccc32)C1=O)NCc1ccc(Cl)cc1 (centres undefined),nt,nt,nt,nt,18.7,nt,nt,nt
N#Cc1c(-c2ccco2)cc(-c2ccc(F)cc2)nc1N,-7.4,0.2,-1.4,-6.0,-8.9,24.7*,29.8*,38.5*
CCOc1cccc2c1OC(c1cc(OC)c(OC)c(OC)c1)N1N=C(c3ccc(C)o3)CC21 (centres undefined),-9.0,4.3,-2.6,20.5,-1.3,114.5*,10.3,15.3
CCN(CC)c1ccc(/C=C2\CCC(/C=N/NC(=O)c3ccc(=O)n(C)c3)=C2N2CCOCC2)cc1,-9.7,-3.6,21.0,-12.0,nt,116.6*,112.9*,111.6*
CCOc1ccc(CCN2C(=S)N([C@@H](CC(C)C)CN3CCCC3CN3C(=S)NC[C@@H]3Cc3ccc(O)cc3)C[C@@H]2Cc2ccc(O)cc2)cc1 (some centres undefined),nt,nt,nt,nt,-9.7,nt,nt,nt
CC(=O)c1cccc(-c2ccc3c(=O)[nH]c(Nc4ccccc4)cc3c2)c1,nt,7.5,33.6,nt,-2.6,30.4*,58.9*,71.0*
COc1ccc(N2CCN(CCC(O)c3ccc4ccccc4c3)CC2)cc1 (centres undefined),19.5,-11.5,0.1,nt,2.2,1.6,nt,nt
CSc1ncccc1C(=O)NCC(c1cccs1)N1CCOCC1 (centres undefined),nt,-1.8,-5.0,nt,-2.5,1.7,nt,nt
O=C(CSc1ncnc2scc(-c3ccccc3)c12)N1CCN(Cc2ccc3c(c2)OCO3)CC1,-1.8,1.4,14.7,31.9,3.1,41.3*,65.8*,77.4*
COc1ccc2c(C)cc(SCC(=O)N3CCOCC3)nc2c1,-9.6,-4.7,5.1,-2.8,-7.2,72.5*,61.2*,72.6*
COc1ccccc1N1CCN(C2CCCN(C(=O)c3cccc(-c4ccco4)c3)C2)CC1 (centres undefined),2.6,13.9,0.5,nt,18.5,2.3,nt,nt
COCCN=c1scc(-c2ccc3c(c2)NC(=O)CO3)n1/N=C(\C)c1ccc(O)cc1,6.1,-2.7,21.6,nt,1.0,26.5*,10.4,17.9
CC(=O)N1c2ccc(F)c(F)c2C[C@H]1C,nt,nt,nt,nt,3.0,nt,nt,nt
SMILES,PHOSPHO1 block,Platelet DG rel,SKKanGAS inh,WT yeast gro inh,Rtt109 HAT inh,TPT1 inhibitor,caTPT1 confirm,RNase T1 counter
O=C(NC1CCCCC1)C1(S(=O)(=O)c2ccc(Cl)cc2)CC1,36.2,7.9,4.0,nt,0.3,2.3,nt,nt
CCNc1ccc(Br)cc(C(=O)/C=C/c2ccc3c(c2)OCO3)c1=O,24.0,-3.0,5.4,27.9,8.6,31.4*,25.6*,47.5*
CCn1cc(/C=C/c2cc[n+](C)cc2)c2ccccc21,-68.8,-1.6,-5.0,nt,-11.3,39.4*,42.5*,49.8*
Cc1cc(NC(=O)CON=C(N)CC(=O)Nc2ccccc2Cl)ccc1Br,nt,nt,nt,nt,3.7,nt,nt,nt
COc1cc(C(=O)NCC(=O)OCc2ccc(F)cc2)cc(OC)c1OC,nt,nt,nt,nt,4.5,nt,nt,nt
CCOC(=O)c1c(C)[nH]c(C)c1S(=O)(=O)NC1CCN(C(=O)OCC)CC1,44.5,0.4,1.1,nt,16.0,-0.9,nt,nt
CC(Oc1ccc2ccc(=O)oc2c1)C(=O)NC(Cc1c[nH]c2ccc(O)cc12)C(=O)O (centres undefined),18.2,-1.2,3.7,nt,1.6,-2.6,nt,nt
NC(=O)C1CCN(C(=O)c2ccc3nc(-c4ccccc4)c(-c4ccccc4)nc3c2)CC1,-19.6,-7.0,1.7,nt,-4.1,-0.1,nt,nt
CCOC(=O)c1c(NC(=O)CCS(=O)(=O)c2ccccc2)sc2c1CCN(C)C2,27.4,-24.3,?,nt,0.5,34.9*,20.6,28.4*
COC(=O)[C@]1(C)N[C@H](CN(C)C(C)=O)[C@@H]2C(=O)N(Cc3ccccc3)C(=O)[C@@H]21,nt,nt,nt,nt,-4.8,nt,nt,nt
O=C1/C(=C\c2cccs2)Sc2ccc3ccccc3c21,-15.4,14.0,nt,13.7,13.7,80.5*,84.3*,96.2*
C=C(C)COc1ccc(-c2[nH]ncc2Oc2ccccc2OC)c(O)c1,21.3,-1.8,28.7,45.7,-1.3,-4.0,nt,nt
O=C(CN1C(=O)S/C(=C/c2ccc(N3CCOCC3)cc2)C1=O)N1CCOCC1,-12.2,-8.4,1.0,-5.7,-6.6,40.3*,61.2*,72.7*
CCC(CC)=N/N=C/c1c(O)n(CC)c2cc(C3=NNC(=O)CC3)ccc12,-8.1,37.4,9.6,-7.9,-12.1,63.5*,43.8*,56.3*
COc1ccc(NC(=O)/C(C#N)=C\c2ccc(N3CCOCC3)o2)cc1,44.9,3.7,-6.4,1.3,-1.0,+,198.4*,177.4*
Cc1ccsc1/C=C1/SC(=O)N(CC(=O)N2CCOCC2)C1=O,29.8,-1.8,5.7,0.4,16.9,69.8*,5.8,8.7
COc1ccc(C(=O)Nc2ccccc2C(N)=O)cc1,-35.8,4.7,nt,40.5,-9.2,-2.6,nt,nt
Cc1cccc(NC(=O)CN2C(=O)N/C(=C/c3ccc(C)s3)C2=O)c1,-11.7,-8.3,3.5,0.9,nt,83.3*,99.9*,107.9*
